Columns and labels:
[1] = biological target: T1, Aspartate--tRNA(Asp/Asn) ligase (Mycobacterium tuberculosis (strain ATCC 25618 / H37Rv)) (UniProt P9WFW3); assay: Assay for Asp RNA synthetase-1 from Mycobacterium tuberculosis; assay type: functional; parameters: scale not given: direction of the effect not stated beside the values; settings: 30 µM; also: in the data most compounds retested in dose-response had high values
T1 sequence (whole entry): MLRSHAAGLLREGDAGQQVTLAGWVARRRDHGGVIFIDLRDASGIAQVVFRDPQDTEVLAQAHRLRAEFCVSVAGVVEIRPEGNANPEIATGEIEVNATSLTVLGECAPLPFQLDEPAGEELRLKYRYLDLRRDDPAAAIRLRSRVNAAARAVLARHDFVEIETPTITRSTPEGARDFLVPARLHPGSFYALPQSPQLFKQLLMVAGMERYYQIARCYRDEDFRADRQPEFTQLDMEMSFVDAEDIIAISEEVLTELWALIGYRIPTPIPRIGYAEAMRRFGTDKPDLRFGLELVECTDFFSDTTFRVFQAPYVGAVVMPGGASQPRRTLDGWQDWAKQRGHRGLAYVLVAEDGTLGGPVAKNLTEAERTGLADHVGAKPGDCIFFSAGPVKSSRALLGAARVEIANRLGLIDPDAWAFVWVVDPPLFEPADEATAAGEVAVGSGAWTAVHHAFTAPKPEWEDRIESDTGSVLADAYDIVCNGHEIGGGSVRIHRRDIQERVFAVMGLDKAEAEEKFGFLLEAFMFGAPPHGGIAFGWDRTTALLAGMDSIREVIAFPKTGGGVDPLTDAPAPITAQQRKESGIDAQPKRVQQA

[2] = biological target: Shiga toxin 2 (Escherichia coli O157:H7) (UniProt P09385+P09386); assay: E. coli 0.157:H7 Shiga Toxin SOP - stx2 screening assay; assay type: functional; parameters: scale not given: direction of the effect not stated beside the values; settings: 30 µM

Compound | Percent Effect [1] [%] | Percent Effect [2] [%]
O=C(COCC1CC1)N1CCCC(n2cncn2)C1 (configuration not stated) | -4.03 | 18.2
O=C(CCc1ccccn1)N1CCN(C(=O)CC2CCCCC2)CC1 | -2.28 | 3.5
Cc1cc2n(n1)CC(CNCc1cnn(-c3ccccc3)c1)CN2 (configuration not stated) | -1.15 | 7.05
Cc1cnn(CC2CN(CC(=O)Nc3nnc(C)s3)CCO2)c1 (configuration not stated) | -4.68 | 7.65
Cc1noc([C@@H]2CCCN2C(=O)C2CCN(C(=O)C3CCC3)CC2)n1 | 6.9 | -35.4
O=C(CN1CCN(CC(O)C2CC2)CC1)NCc1ccc(F)cc1 (configuration not stated) | -0.889 | -4.46
CC(CNC(=O)c1ccccc1Oc1cccnc1)N(C)C (configuration not stated) | -2.89 | -5.12
CC1CN(CC(=O)Nc2nncs2)CCN1Cc1nccn1C (configuration not stated) | 4.22 | 12.1
Cc1cccnc1CNc1cc(N2CCCC2CO)ncn1 (configuration not stated) | -4.52 | -6.27
O=S(=O)(C1CC1)N1CC[C@]2(C[C@@H](Oc3ccccn3)CO2)C1 | -1.12 | -6.89
CCn1cc(C(=O)NC2CCN(S(C)(=O)=O)CC2)c2ccccc21 | -0.607 | -0.257
O=C(Cn1ccc2ccccc21)NCc1ccc(C(=O)O)cc1 | 5.27 | 6.55
Cc1ccc(CN2Cc3nnn(C)c3C(COCCN(C)C)C2)s1 (configuration not stated) | -3 | -6.76
COc1ccc(OC)c(C2C3=C(COC3=O)Nc3[nH]nc(C)c32)c1 (configuration not stated) | -2.76 | -22.3
CCOCC(=O)N1CCC(Oc2ccc(C(F)(F)F)cn2)CC1 | 2.2 | 12.5
CC(c1cccnc1)N(C)Cc1csc(-c2ccccn2)n1 (configuration not stated) | -4.49 | -14.1
CN1CCN(Cc2cscn2)CC(C(=O)N(C)C)C1 (configuration not stated) | -6.57 | -14.6
Cc1cccc(C(=O)N2C[C@@H]3CCN(c4cccnc4)C[C@@H]3C2)c1 | 3.96 | -5.99
Cc1cc(N2CCC(NC(=O)C3CC3)CC2)nc(-c2ccncc2)n1 | 0.463 | -21.4
CN(C)C(=O)CN1CCCC2(CCN(c3ccsc3)C2=O)C1 (configuration not stated) | 2.4 | -21.7
CN(C)C(=O)[C@H]1C[C@@H]2CCN(C3CCOCC3)C[C@H]2O1 | -3.87 | -13.4
CCOc1ccnc(N2CCN(C(=O)c3cn[nH]c3CC)CC2)n1 | -1.77 | 5.02
COCCC(=O)N1CC[C@@H]2O[C@@H](C)C[C@H]2C1 | -0.28 | -0.0436

Compound | Percent Effect [1] [%] | Percent Effect [2] [%]
O=C1CC(c2ccccc2)c2snc(C(=O)O)c2N1 (configuration not stated) | -6.76 | -1.61
COc1cccc(OCC(=O)NS(=O)(=O)c2ccc(C)s2)c1 | 1.83 | -6.18
Cc1c(C)n(Cc2ccccn2)c2nc3c(c(N)c12)CCCC3 | -2.53 | -3.33
Cn1ccnc1CN1CCC2(CC1)CC(NC(=O)c1ccccn1)CO2 (configuration not stated) | 2.38 | -19.4
CCc1nnc(CN2CCN(C(=O)c3cc4ccccc4[nH]3)CC2)o1 | -2.68 | 8.5
Cc1cccc(NC(=O)CNC(=O)Cn2ncc(Cl)c(Cl)c2=O)c1C | 9.53 | -21.2
CN(C(=O)Cn1nc(-c2ccc(F)cc2)oc1=O)C1CCS(=O)(=O)C1 (configuration not stated) | 4.6 | -7.66
N#Cc1ccccc1N1CCCN(C(=O)CCc2nccs2)CC1 | -8.37 | 9.06
Cc1cc(-c2cnc(N3CCN(C)CC3)nc2-c2ccc(C)s2)on1 | -3.23 | -24.7
O=C(NCCNc1ncccn1)C1CC(=O)N(CC(F)(F)F)C1 (configuration not stated) | -6.31 | 20.8
Cc1nc(CN2C(=O)CC[C@H]3[C@@H]2CCN3C(=O)c2ccsc2)cs1 | -4.11 | -2.73
COCCN1CCC(NCc2ccc(C#N)cc2)C1 (configuration not stated) | -2.03 | -49.3
CCOCC1CN(Cc2ccc(OC)cc2)Cc2nn(C)cc21 (configuration not stated) | 11.4 | -5.58
CCC(=O)N1CCC(c2nnc(Cn3cccn3)n2C2CC2)CC1 | -6.07 | -3.53
CC(C)c1ncncc1C(=O)N1CCN(Cc2cscn2)CC1 | -2.56 | -22.9
CCN(CC)C(=O)CN(C)C1CCc2ccccc21 (configuration not stated) | -4.5 | 14.4
CN(C)C(=O)N1Cc2nnn(C)c2C(COCC2CC2)C1 (configuration not stated) | 3.51 | -35.2
CC(=O)NCCc1cc(N2CCN(C(C)=O)CC2)nc(C2CC2)n1 | -3.2 | -16
CCN1CC(C(=O)NC(C)(C)CC(C)(C)C)CC1=O (configuration not stated) | 2.27 | -6.14
CC1CCCN(C(=O)c2cccc(CS(C)(=O)=O)c2)C1 (configuration not stated) | -4.9 | -32
CCC(=O)N1CCC2(CC1)c1nc[nH]c1CCN2S(C)(=O)=O | -2.17 | 14.6
CN(Cc1nc(-c2ccco2)no1)C1CCCN(c2cccnn2)C1 (configuration not stated) | -3.2 | -26.8
CC(C)n1[nH]c(=O)c2c1NC(=O)CC2c1ccc2ncccc2c1 (configuration not stated) | -3.5 | -15.3

From ChEMBL document CHEMBL3988442, “University of Dundee, Small-Polar-MMV Screening Library” (2021)
